Results filed as inconclusive are left out. Active and inactive are the calls of the source. The call rests on the fitted dose curve; in most records, active means well fitted curve in the direction sought with a large enough effect; inconclusive means small, poorly fitted or top-dose-only effect, or another doubt; inactive means no such curve, though single readings can be large; an effect the other way counts as inactive or inconclusive.
Legend:
[1] = qHTS for compounds that reverse cellular toxicity of Amyloid beta (A-beta) peptide in yeast: LOPAC Validation Assay (AID 720559)
How it was run: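 Yeast cells expressing toxic A-beta were combined with pinned compounds in growth medium and incubated 48 hr at 30 C. Growth was read as absorbance at 600 nm and normalized to DMSO and to an equimolar FeCl3/clioquinol positive control.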

[2] = qHTS for Activators of Parkin Expression: LOPAC Validation Assay (NLuc Reporter) (AID 720572)
How it was run: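 Parkin promoter-driven FLuc/NLuc neuronal reporter cells; 24 h plating, 7-pt dose response, 24 h at 37 C/5% CO2; FLuc then NanoLuc reagent, 10 min each, luminescence; DMSO/positive control normalized.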

[3] = qHTS for Activators of Parkin Expression: LOPAC Validation Assay (FLuc Reporter) (AID 720573)
How it was run: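 Neuronal cell line stably carrying FLuc/NLuc coincidence reporter under Parkin promoter; cells plated 24 h, then compounds added in 7-point dose response for 24 h at 37 C. FLuc luminescence read; normalized to DMSO and positive control (100%).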

[4] = biological target: Hexokinase-4 (Homo sapiens) + Glucokinase regulatory protein (Homo sapiens) (UniProt P35557+Q14397); test: qHTS assay for inhibitors of recombinant human GCK-GKRP interaction: Diaphorase-coupled assay (AID 743205)
Hexokinase-4 (Homo sapiens) + Glucokinase regulatory protein (Homo sapiens), sequence (P35557 whole entry, looked up): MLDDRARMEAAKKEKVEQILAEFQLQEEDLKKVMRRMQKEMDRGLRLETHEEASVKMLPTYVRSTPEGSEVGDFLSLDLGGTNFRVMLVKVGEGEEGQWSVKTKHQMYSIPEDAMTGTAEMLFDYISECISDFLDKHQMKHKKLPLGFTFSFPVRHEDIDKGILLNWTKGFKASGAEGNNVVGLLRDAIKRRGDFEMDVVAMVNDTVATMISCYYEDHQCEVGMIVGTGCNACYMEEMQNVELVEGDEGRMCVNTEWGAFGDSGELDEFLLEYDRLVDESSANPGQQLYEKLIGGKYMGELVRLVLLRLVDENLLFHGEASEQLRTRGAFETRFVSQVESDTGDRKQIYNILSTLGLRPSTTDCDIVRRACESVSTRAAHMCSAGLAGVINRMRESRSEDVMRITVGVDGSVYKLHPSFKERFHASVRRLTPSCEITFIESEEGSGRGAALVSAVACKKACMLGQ
Hexokinase-4 (Homo sapiens) + Glucokinase regulatory protein (Homo sapiens), sequence (Q14397 whole entry, looked up): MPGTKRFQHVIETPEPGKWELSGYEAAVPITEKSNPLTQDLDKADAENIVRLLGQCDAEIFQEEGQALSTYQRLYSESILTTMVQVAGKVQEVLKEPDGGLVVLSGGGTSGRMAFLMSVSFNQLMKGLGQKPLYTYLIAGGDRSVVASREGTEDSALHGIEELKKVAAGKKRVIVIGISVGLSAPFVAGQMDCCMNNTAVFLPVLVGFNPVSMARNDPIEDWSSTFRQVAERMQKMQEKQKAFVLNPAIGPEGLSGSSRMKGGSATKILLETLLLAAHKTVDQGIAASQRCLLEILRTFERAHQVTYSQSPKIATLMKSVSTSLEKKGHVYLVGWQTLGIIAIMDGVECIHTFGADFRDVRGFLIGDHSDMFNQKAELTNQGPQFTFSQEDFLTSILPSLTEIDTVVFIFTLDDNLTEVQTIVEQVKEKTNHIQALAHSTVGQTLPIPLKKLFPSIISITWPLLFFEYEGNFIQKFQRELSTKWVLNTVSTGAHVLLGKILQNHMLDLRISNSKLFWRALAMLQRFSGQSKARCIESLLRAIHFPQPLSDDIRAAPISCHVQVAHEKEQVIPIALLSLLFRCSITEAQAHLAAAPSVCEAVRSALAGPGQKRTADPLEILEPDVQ
How it was run: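 GST-GCK (10 nM) with FLAG-GKRP (10 nM), 5 mM glucose and 0.4 mM ATP in pH 7.6 Hepes; compounds preincubated 20 min with substrate. G6PDH/diaphorase coupling converts resazurin to resorufin, read kinetically (ex 525/em 590 nm) for 30 min.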

Measured: Potency

NC(=O)CC[C@H](N)C(=O)O
inactive: all assays above

CC(C)(C)c1ccc(/C=C/C(=O)Nc2ccc3c(c2)OCCO3)cc1
inactive: all assays above

Oc1ccc(Cn2cc[nH]c2=S)cc1
inactive: all assays above

COCc1nc2c([nH]1)c(=O)n(C)c(=O)n2CC(C)C
inactive: all assays above

CC(C)C[C@H](NC(=O)[C@H](O)[C@H](N)Cc1ccccc1)C(=O)O
inactive: all assays above

[Li+]
inactive: all assays above

c1ccc2nc(C3=NCCN3)ccc2c1
inactive: all assays above

C[C@]12C=CC(=O)C=C1CC[C@@H]1C2=CC[C@]2(C)[C@@H](C(=O)CN3CCN(c4cc(N5CCCC5)nc(N5CCCC5)n4)CC3)CC[C@@H]12
inactive: all assays above

c1ccc2c(c1)CC(N1CCN(c3cccc4c3OCCO4)CC1)C2
inactive: all assays above

O=c1cc(-c2ccccc2)[nH]c2nc(Cl)ccc12
inactive: all assays above

N#Cc1cc2nc(O)c(O)nc2cc1[N+](=O)[O-]
inactive: all assays above

Oc1cc(O)c2c(c1)O[C@H](c1ccc(O)c(O)c1)[C@@H](O)C2
inactive: all assays above

C=C(C)C1CC=C(C(=O)O)CC1 (stereo unspecified)
inactive: all assays above

O=C(O)C1CCCNC1 (stereo unspecified)
inactive: all assays above

COc1ccc(-c2cc3ncc(C)n3c(Nc3ncccc3C(N)=O)n2)cc1OC
inactive: all assays above

O=C(O)C1=CCCN(CCON=C(c2ccccc2)c2ccccc2)C1
inactive: all assays above

CCN(c1nc(N)c(C(=O)N=C(N)N)nc1Cl)C(C)C
inactive: all assays above

CSC(=N)N
inactive: all assays above

COc1cc([C@@H]2c3cc4c(cc3[C@H](O)C3COC(=O)[C@@H]32)OCO4)cc(OC)c1OC (stereo partly specified)
inactive: all assays above

CC(C)[C@@H]1CC[C@@H](C)C[C@@H]1P(=O)(c1ccccc1)c1ccccc1
inactive: all assays above

O=C1OC(=O)C2C3CCC(O3)C12 (stereo unspecified)
inactive: all assays above

COC(=O)C(C)(N)Cc1ccc(O)cc1 (stereo unspecified)
inactive: all assays above

O=C1C2C=CC=CC2=NC(=S)N1CCN1CCC(=C(c2ccc(F)cc2)c2ccc(F)cc2)CC1 (stereo unspecified)
inactive: all assays above

N#CC(C#N)=C(N)/C(C#N)=C/c1ccc(O)cc1
inactive: all assays above

O=S(=O)(c1cccc2c(Cl)cccc12)N1CCCNCC1
inactive: all assays above

N#Cc1cc([N+](=O)[O-])c2sc(C(N)=O)[n+]([O-])c2c1
inactive: all assays above

COc1ccc(C(=O)NCc2cccnc2)cc1C(=O)NCc1cccnc1
inactive: all assays above

CC(C)(C)NCC(O)COc1cccc2[nH]c(=O)[nH]c12 (stereo unspecified)
inactive: all assays above

CCCOC(=O)c1c(-c2ccccc2)nc(CC)c(C(=O)SCC)c1CCC
inactive: all assays above

Nc1ccc(N2C(=O)c3ccccc3C2=O)c(Cl)c1
inactive: all assays above

NCC(O)(CS(=O)(=O)O)c1ccc(Cl)cc1 (stereo unspecified)
inactive: all assays above

NCC(O)C1CCCCCCC1 (stereo unspecified)
inactive: all assays above

CNCCc1cnc(CCC(c2ccccc2)c2ccccc2)[nH]1
inactive: all assays above

c1ccc2c(c1)CCC[C@H]2Nc1nc2ccccc2[nH]1
inactive: all assays above

COc1cc(C(O)C(=O)O)ccc1O (stereo unspecified)
inactive: all assays above

Cn1cc(C(=O)OCC2CCN(CCNS(C)(=O)=O)CC2)c2ccccc21
inactive: all assays above

Cn1c(=O)c2c(nc(/C=C/c3cccc(Cl)c3)n2C)n(C)c1=O
inactive: all assays above

COc1ccc(-c2ccc(N)[n+](CCCC(=O)O)n2)cc1
inactive: all assays above

NC[C@@H]1O[C@H](c2ccccc2)Cc2c1ccc(O)c2O
inactive: all assays above

Source: PubChem BioAssay (NCATS)
